# Reference: PubChem BioAssay AID1508601 (ICCB-Longwood Screening Facility, Harvard Medical School, 2020)
# Values joined by “and” are separate entries in the source; they are usually repeats but may differ in a detail not shown here. Equal entries are not always repeated. About 85 (1%) of roughly 5,700 compounds were called active. No stated cut-off is given here; in the data, active means p53-positive nuclei above about 36% (passing the limit was not always enough); inactive means the rest. The entries come from a sample that favours actives as a whole. Some compounds were tested as several samples or in several runs, with calls that do not always agree.
# How the values were obtained:
# [1] = nuclear p53 accumulation, HPV+ cells – imaging, p53-positive nuclei imaging, 24 h, 48 h (AID 1508601); settings: 24/48 h
# [2] = molecular target: Cellular tumor antigen p53 (Homo sapiens) (UniProt P04637); experiment: as above; settings: 24/48 h, stronger effect = higher value
# Chain of Cellular tumor antigen p53 (Homo sapiens) (P04637 whole entry, looked up): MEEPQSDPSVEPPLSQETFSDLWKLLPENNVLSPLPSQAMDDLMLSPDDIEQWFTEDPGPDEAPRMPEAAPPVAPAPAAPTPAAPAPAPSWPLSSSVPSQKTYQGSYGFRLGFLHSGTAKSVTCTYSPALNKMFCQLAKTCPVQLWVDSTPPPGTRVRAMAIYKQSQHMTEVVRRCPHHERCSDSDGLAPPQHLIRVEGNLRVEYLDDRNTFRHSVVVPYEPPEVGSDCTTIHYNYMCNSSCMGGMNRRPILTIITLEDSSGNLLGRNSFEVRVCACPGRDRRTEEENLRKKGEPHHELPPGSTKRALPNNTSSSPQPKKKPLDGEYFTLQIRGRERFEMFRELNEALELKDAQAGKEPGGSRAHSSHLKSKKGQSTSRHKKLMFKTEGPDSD
# [3] = measured here: cell number at 24 h, concentration not given here
# [4] = measured here: cell number at 48 h, concentration not given here
# [5] = measured here: p53 positive nuclei at 24 h, concentration not given here
compound,measurement,setting,value
Cc1sc2c(c1C)C(c1ccc(Cl)cc1)=NC(CC(=O)OC(C)(C)C)c1nnc(C)n1-2 (stereo not given),"nuclei count, normalised","[1]; measured here: cell number at 24 h, Library stock concentration: 80 uM",101% and 128% and 116%
same,"nuclei count, normalised","[1]; measured here: cell number at 24 h, Library stock concentration: 400 uM",109% and 128% and 117%
same,"nuclei count, normalised","[1]; measured here: cell number at 24 h, Library stock concentration: 2 mM",107% and 132% and 120%
same,"nuclei count, normalised","[1]; measured here: cell number at 24 h, Library stock concentration: 3.33 mM",128%
same,"nuclei count, normalised","[1]; measured here: cell number at 24 h, Library stock concentration: 10 mM",99.7% and 123% and 119%
same,"nuclei count, normalised","[1]; measured here: cell number at 48 h, Library stock concentration: 80 uM",95.3% and 134% and 114%
same,"nuclei count, normalised","[1]; measured here: cell number at 48 h, Library stock concentration: 400 uM",97.6% and 128% and 112%
same,"nuclei count, normalised","[1]; measured here: cell number at 48 h, Library stock concentration: 2 mM",109% and 132% and 118%
same,"nuclei count, normalised","[1]; measured here: cell number at 48 h, Library stock concentration: 3.33 mM",124%
same,"nuclei count, normalised","[1]; measured here: cell number at 48 h, Library stock concentration: 10 mM",99.9% and 124% and 117%
same,"p53-positive nuclei, normalised",[2]; Library stock concentration: 80 uM,0.233% (inactive) and -0.29% (inactive) and -0.79% (inactive)
same,"p53-positive nuclei, normalised",[2]; Library stock concentration: 400 uM,-0.238% (inactive) and -0.0882% (inactive) and -0.721% (inactive)
same,"p53-positive nuclei, normalised",[2]; Library stock concentration: 2 mM,3.93% (inactive) and 0.629% (inactive) and -0.825% (inactive)
same,"p53-positive nuclei, normalised",[2]; Library stock concentration: 3.33 mM,7.2% (inactive)
same,"p53-positive nuclei, normalised",[2]; Library stock concentration: 10 mM,26.8% (active) and 8.08% (inactive) and -0.599% (inactive)
same,"p53-positive nuclei, normalised","[2]; measured here: p53 positive nuclei at 24 h, Library stock concentration: 80 uM",0.0692% and 0.858% and -0.21%
same,"p53-positive nuclei, normalised","[2]; measured here: p53 positive nuclei at 24 h, Library stock concentration: 400 uM",0.159% and 1.07% and -0.0728%
same,"p53-positive nuclei, normalised","[2]; measured here: p53 positive nuclei at 24 h, Library stock concentration: 2 mM",12.9% and 4.45% and -0.21%
same,"p53-positive nuclei, normalised","[2]; measured here: p53 positive nuclei at 24 h, Library stock concentration: 3.33 mM",15.6%
same,"p53-positive nuclei, normalised","[2]; measured here: p53 positive nuclei at 24 h, Library stock concentration: 10 mM",54.1% and 21.9% and 0.0629%
CCCCC/C=C\C/C=C\C/C=C\C/C=C\CCCC(=O)N[C@@H](CO)C(=O)O,"nuclei count, normalised",[1]; [3],108%
same,"nuclei count, normalised",[1]; [4],107%
same,"p53-positive nuclei, normalised",[2]; concentration not given here,0.0364% (inactive)
same,"p53-positive nuclei, normalised",[2]; [5],-0.0848%
C=C(C)[C@@H]1CCC(C)=C[C@H]1c1c(OC)cc(CCCCC)cc1OC,"nuclei count, normalised",[1]; [3],107%
same,"nuclei count, normalised",[1]; [4],109%
same,"p53-positive nuclei, normalised",[2]; concentration not given here,0.00281% (inactive)
same,"p53-positive nuclei, normalised",[2]; [5],-0.021%
CCCCC/C=C\C/C=C\C/C=C\C/C=C\CCCC(=O)NC1CC1,"nuclei count, normalised",[1]; [3],110%
same,"nuclei count, normalised",[1]; [4],110%
same,"p53-positive nuclei, normalised",[2]; concentration not given here,-0.0789% (inactive)
same,"p53-positive nuclei, normalised",[2]; [5],-0.0843%
CO[C@H]1[C@H](O)[C@@H](O[C@H]2CC[C@]3(C=O)C4CC[C@]5(C)[C@@H](C6=CC(=O)OC6)CC[C@]5(O)C4CC[C@@H]3C2)O[C@@H](C)[C@@H]1O (stereo not given in full),"nuclei count, normalised",[1]; [3],35.5%
same,"nuclei count, normalised",[1]; [4],25.2%
same,"p53-positive nuclei, normalised",[2]; concentration not given here,50.3% (active)
same,"p53-positive nuclei, normalised",[2]; [5],2.96%
C[C@@H]1O[C@@H](O[C@H]2CC[C@]3(C=O)C4CC[C@]5(C)[C@@H](C6=CC(=O)OC6)CC[C@]5(O)C4CC[C@]3(O)C2)[C@H](O)[C@H](O)[C@H]1O (stereo not given in full),"nuclei count, normalised",[1]; [3],35.2%
same,"nuclei count, normalised",[1]; [4],23.7%
same,"p53-positive nuclei, normalised",[2]; concentration not given here,28.5% (inactive)
same,"p53-positive nuclei, normalised",[2]; [5],2.41%
